Assay outcomes: PubChem, National Center for Advancing Translational Sciences (NCATS)
Rows were chosen to be rich in hits. Some 0.4% of all compounds tested hit in one or more screens of this group.
TRPML1 ag = qHTS for Agonists of the Human Mucolipin Transient Receptor Potential 1 (TRPML1) | Mucolipin-1 (Homo sapiens), Q9GZU1 | activation, % (test concentration not listed) | AID 624414, 2012 | TRPML1-expressing cells, Ca2+ dye fluorescence, FDSS | 0.12% of 410,000 active; in the data active = activation above about 50%; inconclusive = mostly about 30% to 49%; note: 0% is about no effect
Target sequence (Q9GZU1 whole entry, looked up): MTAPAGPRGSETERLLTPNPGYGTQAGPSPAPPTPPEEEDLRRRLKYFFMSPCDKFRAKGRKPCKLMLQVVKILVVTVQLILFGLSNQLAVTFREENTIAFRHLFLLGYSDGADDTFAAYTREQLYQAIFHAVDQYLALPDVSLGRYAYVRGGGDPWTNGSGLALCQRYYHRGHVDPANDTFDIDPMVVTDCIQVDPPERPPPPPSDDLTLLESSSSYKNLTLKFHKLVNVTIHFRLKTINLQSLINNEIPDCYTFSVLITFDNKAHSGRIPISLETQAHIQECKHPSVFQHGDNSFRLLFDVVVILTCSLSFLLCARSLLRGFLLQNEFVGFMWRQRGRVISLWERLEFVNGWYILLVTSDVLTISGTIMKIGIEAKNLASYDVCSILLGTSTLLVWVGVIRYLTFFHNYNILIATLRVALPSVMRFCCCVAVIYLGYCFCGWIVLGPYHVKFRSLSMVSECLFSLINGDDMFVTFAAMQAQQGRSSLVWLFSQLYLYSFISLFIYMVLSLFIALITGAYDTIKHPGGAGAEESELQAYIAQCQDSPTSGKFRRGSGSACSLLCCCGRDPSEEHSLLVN
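Kinetic FDSS Ca2+ read in Tet-induced TRPML1-DL cells (ABD Ca8 dye plus quencher, 45-90 min RT loading): baseline, then compound, then 110 s agonist window; EC80 agonist 54-4 at 4uM final added afterwards for a 110 s antagonist window.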
EPAC1 ag = qHTS for Agonist of cAMP-regulated guanine nucleotide exchange factor 3 (EPAC1): primary screen | 0.073% of 360,000 active | Potency, µM (titrated, usually from 154 µM), for inactives: top-dose activation, actives largely listed as activators | EPAC1 agonist qHTS, biochemical assay; response scale: 100% = response to 6.5 mM cAMP | AID 720707, 2013; note: potency is the fitted concentration of half-maximal effect; nearly all actives have a fitted effect of over 60% in size
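Compounds were pinned as a concentration titration into mixtures of EPAC1 (100 nM), BODIPY-GDP-loaded Rap1B (250 nM) and GDP (50 uM). After 5 min at room temperature, fluorescence was followed for 30 min; activity was scaled to 6.5 mM cAMP.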
EPAC2 antagonist = qHTS for Antagonist of cAMP-regulated guanine nucleotide exchange factor 2 (EPAC2): primary screen. Potency, µM (series often up to 114 µM), inactives show at the highest dose activity, negative = inhibition, actives largely listed as inhibitors. EPAC2 GEF exchange of Rap1B-BODIPY-GDP, fluorescence. AID 720708, 2013. 0.18% of 360,000 active. Rap guanine nucleotide exchange factor 4 (Homo sapiens), Q8WZA2; note: potency is the fitted concentration of half-maximal effect; % is set by controls: 0 for no effect and ±100 for the full control effect; nearly all actives have a fitted effect of over 45% in size
EPAC1 antagonist = qHTS for Antagonist of cAMP-regulated guanine nucleotide exchange factor 3 (EPAC1): primary screen; Rap guanine nucleotide exchange factor 3 (Homo sapiens), O95398; EPAC1 GEF assay, Rap1b-BODIPY-GDP exchange fluorescence; Potency, µM (highest dose often 115 µM), for the others: at the top dose activity change, negative = inhibition, most hits filed as inhibitors; 0.14% of 360,000 active;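 note: potency is the fitted concentration of half-maximal effect; plate controls were vehicle for no effect and positive control for full effect; nearly all actives have a fitted effect of over 50% in size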
EPAC2 ag = qHTS for Agonist of cAMP-regulated guanine nucleotide exchange factor 4 (EPAC2): primary screen; Rap guanine nucleotide exchange factor 4 (Homo sapiens), Q8WZA2; EPAC2 activation, biochemical qHTS; response scale: 100% = 6.5 mM cAMP response; Potency, µM (top dose mostly 154 µM), for the others: at the top dose activation, usual class: activators; 0.079% of 360,000 active; AID 720711, 2013; note: potency is the fitted concentration of half-maximal effect; nearly all actives have a fitted effect of over 50% in size
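Guanine nucleotide exchange by EPAC2 is measured as reduced fluorescence of BODIPY-GDP once it is released from 250 nM Rap1B. Plates are read kinetically for 30 min at room temperature; results are scaled to 6.5 mM cAMP.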
TRPML1 blocker = qHTS for Inhibitors of the Human Mucolipin Transient Receptor Potential 1 (TRPML1) | 0.02% of 390,000 active | activity change, negative = inhibition, % (test concentration not listed) | AID 624415, 2012 | Mucolipin-1 (Homo sapiens), Q9GZU1 | TRPML1-inducible cells, Ca2+ dye fluorescence, FDSS; stronger effect = lower value; inhibition of EC80 agonist-evoked calcium signal; in the data active = activity change below about -50%; inconclusive = between about -30% and that limit;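 note: stimulus is agonist 54-4 at its EC80 concentration; % is set by controls: 0 for no effect and ±100 for the full control effect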
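Tet-induced TRPML1-DL cells loaded with Ca8 no-wash calcium dye were read kinetically on FDSS. Compound addition was followed by EC80 agonist 54-4 (4 uM final); inhibition was read over 110 s.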
Numbers without * were called inactive; i = inactive; u = inconclusive; x = no result given. Unless noted, calls come from the whole dose curve; as a rule, active = well fitted curve in the direction sought with a large enough effect; inconclusive = small, poorly fitted or top-dose-only effect, or another doubt; inactive = no such curve, though single readings can be large; an effect the other way counts as inactive or inconclusive.

SMILES	TRPML1 ag	EPAC1 ag	EPAC2 antagonist	EPAC1 antagonist	EPAC2 ag	TRPML1 blocker
CC(=O)Nc1ccc(SC[C@H](Cc2ccccc2)N2CC[C@@H](N)CCC2=O)cc1	-0.3	x	x	x	x	x
COc1ccc(-c2noc(N3CCC(C(=O)Nc4ccccc4Cl)CC3)n2)cc1	1.0	-17.3%	8.6%	-8.2%	4.5%	14.2
CN1/C(=C\C=C2/C(=O)Oc3ccccc3C2=O)C(C)(C)c2ccccc21	98.5*	79.4µM*	i	i	79.4µM*	-11.8
O=C(O)c1[nH]c2ccccc2c1C(c1ccccc1)c1c(C(=O)O)[nH]c2ccccc12	1.1	-10.2%	-9.5%	-22.5%	-4.0%	11.8
CN(C)c1ccc(C=O)cc1Cl	-0.6	x	x	x	x	x
Cn1c(=O)c2c(nc(Oc3ccccc3Cl)n2C)n(C)c1=O	0.9	-13.8%	-10.6%	-17.8%	6.6%	-6.9
CCN(CC)c1cc(C)c(/C=C/c2ccnc3ccccc23)cc1C	19.0	x	x	x	x	x
Cc1cc(O)cc(C)c1NS(=O)(=O)c1ccc2ccccc2c1	2.0	3.5%	11.2µM*	-4.8%	12.8%	59.9
Cc1ccc(S(=O)(=O)N2[C@@H](c3ccc(C(C)(C)C)cc3)C(C(=O)O)=CC[C@H]2c2cccs2)cc1	0.5	-4.0%	31.6µM*	-16.2%	-9.0%	-6.8
Cc1ccc(NC(=O)C2CCN(c3ncnc4sc(C)c(C)c34)CC2)cc1S(=O)(=O)N(C)C	-0.7	1.3%	-2.8%	-10.5%	13.8%	16.3
O=C(O)c1ccccc1-c1c2cc(I)c(=O)c(I)c-2oc2c(I)c(O)c(I)cc12	177.5*	28.2µM*	169.2%	129.2%	100µM*	-89.8*
Nc1nnc(CC(=O)N/N=C/c2cc([N+](=O)[O-])cc(Br)c2O)s1	-0.3	-7.5%	-1.1%	50.1µM*	-2.1%	1.7
Nc1c(N=Nc2ccc([N+](=O)[O-])cc2)c(S(=O)(=O)O)cc2cc(S(=O)(=O)O)c(/C=C/c3ccccc3)c(O)c12	-1.3	x	x	x	x	x
Cc1ccc(C(C[N+](=O)[O-])c2c(-c3ccccc3O)[nH][nH]c2=O)cc1 (configuration not stated)	-0.4	-16.6%	11.2µM*	-17.4%	-3.1%	2.6
CC(=O)[C@@]1(O)Cc2c(O)c3c(c(O)c2[C@H](O[C@H]2C[C@H](N)[C@H](O)[C@H](C)O2)C1)C(=O)c1ccccc1C3=O	x	28.2µM*	178.5%	142.9%	u	x
Cc1ccc(C)c(S(=O)(=O)N2CCN(C(=O)C3CCN(c4ncnc5sc(C)c(C)c45)CC3)CC2)c1	73.6*	-35.4%	2.6%	-2.0%	20.0%	-7.7
Cc1ccc([C@@H]2CC=C(C(=O)O)[C@H](c3ccc(C(C)(C)C)cc3)N2S(=O)(=O)c2ccc(C)cc2)cc1	1.1	-24.3%	u	28.2µM*	-14.2%	-10.0
O=C(C=Cc1ccccc1)c1c[nH]c2ccccc2c1=O	1.8	0.4%	-0.7%	79.4µM*	3.8%	-27.5
COc1cccc2c1C(=O)c1c(O)c3c(c(O)c1C2=O)CC(O)(C(C)=O)CC3OC1CC(N(C)C)C(O)C(C)O1 (configuration not stated)	10.2	89.1µM*	20.6%	27.6%	8.8%	9.0
O=C(O)c1cccc(S(=O)(=O)Nc2ccccc2-c2ccccc2)c1	3.0	-20.3%	6.6%	-9.7%	-6.6%	31.2
CCOC(=O)c1cc([N+](=O)[O-])sc1NC(=O)c1ccc(S(=O)(=O)N2CC3(C)CC2CC(C)(C)C3)cc1 (configuration not stated)	59.7*	1.0%	-1.9%	-2.6%	-3.7%	u
COc1ccc(/C=C2/C(=O)N(CC3CCCO3)C(=S)N2C)c(OC)c1 (configuration not stated)	2.7	-284.7%	451.3%	50.1µM*	i	15.1
COc1cc2nc(NC3CCN(C)CC3)nc(NC3CCN(C)CC3)c2cc1OC	-0.8	x	x	x	x	x
CS(=O)(=O)N1CCN(Cc2cc3nc(-c4cccc5[nH]ncc45)nc(N4CCOCC4)c3s2)CC1	-1.0	x	x	x	x	x
Cc1cccc(C(=O)Nc2sc(C)c(-c3ccccc3)c2C#N)c1	2.8	6.6%	-0.2%	-23.0%	5.6%	-3.2
SMILES	TRPML1 ag	EPAC1 ag	EPAC2 antagonist	EPAC1 antagonist	EPAC2 ag	TRPML1 blocker
CCCCCCCCCC[n+]1cc(Br)cc(Br)c1	-0.3	x	x	x	x	x
Cc1ccc(COc2ccsc2-c2n[nH]c(=S)n2C)cc1	0.4	25.3%	4.8%	-7.5%	3.6%	10.7
COCCn1nnnc1C(c1ccccn1)N1CCN(c2cc(Cl)ccc2C)CC1 (configuration not stated)	14.0	0.0%	6.6%	3.1%	-1.8%	8.7
Cc1cc(C)nc(/N=C(\N)Nc2ccc(OCCC(C)C)cc2)n1	97.1*	-3.3%	2.5%	12.4%	7.5%	-15.2
O=C(CSc1n[nH]c(-c2ccccc2)n1)c1ccc(O)c(O)c1	1.8	-1.5%	0.8%	35.5µM*	10.1%	-9.9
CCOC(=O)C1=C(C)N=c2s/c(=C\c3cccn3C)c(=O)n2C1c1cccc(OC)c1OC (configuration not stated)	1.5	22.4%	16.6%	3.5%	112µM*	-12.7
CCCCCCCCCCCCCCCC[n+]1ccc(C)c2ccccc21	0.1	x	x	x	x	x
COc1ccc(-n2c(C)nc(=O)c(-c3ccccc3)c2C)cc1	2.1	1.0%	2.7%	5.1%	-4.1%	7.7
COc1ccc(N2CCN(C(c3ccccc3OC)c3nnnn3C3CCCC3)CC2)cc1 (configuration not stated)	79.4*	17.1%	-3.9%	-14.6%	22.8%	u
O=C(O)c1cc(N2N=C(C(F)(F)F)/C(=C/C=C/c3ccco3)C2=O)ccc1Cl	0.2	-0.5%	u	35.5µM*	13.9%	-4.9
O=S1(=O)CCO[C@H]2CCCC[C@@H]2N1Cc1cccc(F)c1	-1.3	x	x	x	x	x
COc1ccc(CCNc2ncnc3c2c(-c2ccccc2)cn3-c2ccc(F)cc2)cc1OC	63.9*	x	x	x	x	-22.0
CSCCC(C(=O)O)N1C(=O)c2ccc(C(=O)O)cc2C1=O (configuration not stated)	-1.1	3.3%	-4.7%	5.1%	10µM*	5.1
Cc1cc(SCC(=O)c2ccc(O)c(O)c2)nc2ccccc12	2.9	12.5%	-29.6%	28.2µM*	19.2%	1.7
Cc1ccc(NS(=O)(=O)c2cc([N+](=O)[O-])ccc2NNC(=S)Nc2cccc(Cl)c2)c(C)c1	2.4	-17.8%	50.1µM*	50.1µM*	-16.0%	-9.7
CC1=Nc2ccccc2/C1=C/c1sc(=S)n(-c2cccc(C(=O)O)c2)c1O	0.0	-13.9%	u	56.2µM*	3.5%	12.1
